Data taken from the supplement of paper PMC6897291.
Where a name gives a salt, the structure may show the parent alone.

system: RIVA; assay: growth inhibition by drug plus 177Lu-lilotomab satetraxetan (1 - RLU/untreated control) (fraction); higher = stronger inhibition; settings: 10 nM; time (day): 3; 177Lu-lilotomab satetraxetan 0.5 ug/ml
Outline: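 Growth inhibition was calculated from RealTime-Glo RLU against untreated no-drug wells. Values equal 1 − RLU/mean of 48 untreated no-drug wells per plate, read daily from day 3 after 1 h at 37°C. RIVA and U-2932 cells, with or without 18 h pretreatment by a radiolabelled anti-CD37 antibody conjugate (~600 MBq/mg; 0.5 µg/ml RIVA, 1 µg/ml U-2932), were washed and plated at 3,000 cells/well on compound-printed plates at 10/100 nM (RIVA) or 10/1,000 nM (U-2932).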

Question: `Nc1nc2[nH]cc(CCc3ccc(C(=O)N[C@@H](CCC(=O)O)C(=O)O)cc3)c2c(=O)[nH]1` [Pemetrexed] was tested. Which “growth inhibition by drug plus 177Lu-lilotomab satetraxetan” value (“growth inhibition” for short) did it give?
Answer: 0.279

Question: How did the “growth inhibition” value turn out when `COc1cc2nccc(Oc3ccc(NC(=O)Nc4cc(C)on4)c(Cl)c3)c2cc1OC` [Tivozanib (AV-951)] was run?
Answer: 0.453

Question: `CCC(=O)N1CCN(c2ccc(-n3c(=O)ccc4cnc5ccc(-c6cnc7ccccc7c6)cc5c43)cc2C(F)(F)F)CC1` [Torin 1] was tested. Which “growth inhibition” value did it give?
Answer: 0.556

Question: `COc1cccc2c1C(=O)c1c(O)c3c(c(O)c1C2=O)C[C@@](O)(C(=O)CO)C[C@@H]3O[C@H]1C[C@H](N)[C@@H](O)[C@H](C)O1` [Epirubicin Hydrochloride] was tested. Which “growth inhibition” value did it give?
Answer: 0.734

Question: `Clc1ccc(Nc2nnc(Cc3ccncc3)c3ccccc23)cc1` [Vatalanib dihydrochloride (PTK787)] was tested. Which “growth inhibition” value did it give?
Answer: 0.334

Question: Which “growth inhibition” value does the source give for `COc1cc2nccc(Oc3ccc(NC(=O)C4(C(=O)Nc5ccc(F)cc5)CC4)cc3)c2cc1OC` [XL-184 free base (Cabozantinib)] here?
Answer: 0.545

Question: For `C[C@@H](O[C@H]1OCCN(Cc2n[nH]c(=O)[nH]2)[C@H]1c1ccc(F)cc1)c1cc(C(F)(F)F)cc(C(F)(F)F)c1` [Aprepitant (MK-0869)], which “growth inhibition” value is on record?
Answer: 0.306

Question: How did the “growth inhibition” value turn out when `COc1cc2c(cc1O)CC[C@@H]1[C@@H]2CC[C@]2(C)[C@@H](O)CC[C@@H]12` [2-Methoxyestradiol] was run?
Answer: 0.476

Question: For `CNCc1ccc(-c2[nH]c3cc(F)cc4c3c2CCNC4=O)cc1`, which “growth inhibition” value is on record?
Answer: 0.384

Question: For `CC[C@@]1(O)C(=O)OCc2c1cc1n(c2=O)Cc2cc3c(CN(C)C)c(O)ccc3nc2-1` [Topotecan HCl], which “growth inhibition” value is on record?
Answer: 0.802

Question: For `Nc1cc(C(F)(F)F)c(-c2cc(N3CCOCC3)nc(N3CCOCC3)n2)cn1`, which “growth inhibition” value is on record?
Answer: 0.268

Question: `CC(C)(C)c1ccc(S(=O)(=O)/C=C/C#N)cc1` was tested. Which “growth inhibition” value did it give?
Answer: 0.438

Question: Which “growth inhibition” value does the source give for `C[C@]1(c2nc3c(C(N)=O)cccc3[nH]2)CCCN1` [ABT-888 (Veliparib)] here?
Answer: 0.338

Question: Which “growth inhibition” value does the source give for `Cc1ccc(NC(=O)c2ccc(CN3CC[C@H](N(C)C)C3)c(C(F)(F)F)c2)cc1Nc1nccc(-c2cncnc2)n1` [Bafetinib (INNO-406)] here?
Answer: 0.594

Question: How did the “growth inhibition” value turn out when `C[C@]12CC[C@@H]3c4ccc(O)cc4CC[C@H]3[C@@H]1CCC2=O` [Estrone] was run?
Answer: 0.474

Question: With `O=C(c1ccc(OCCN2CCCCC2)cc1)c1c(-c2ccc(O)cc2)sc2cc(O)ccc12` [Evista (Raloxifene Hydrochloride)] as the compound, how does the “growth inhibition” value read?
Answer: 0.368

Question: `CCN(CC)CCNC(=O)c1c(C)[nH]c(/C=C2\C(=O)Nc3ccc(F)cc32)c1C` [Sunitinib Malate (Sutent)] was tested. Which “growth inhibition” value did it give?
Answer: 0.291

Question: For `CCOc1ccc(Nc2nc(-c3c(C)nc4ccccn34)cs2)cc1`, which “growth inhibition” value is on record?
Answer: 0.559

Question: How did the “growth inhibition” value turn out when `C=CC(=O)N1CCC[C@@H](n2nc(-c3ccc(Oc4ccccc4)cc3)c3c(N)ncnc32)C1` was run?
Answer: 0.764

Question: With `CS(=O)(=O)c1cccc(CNc2nc(Nc3ccc4c(c3)CCC(=O)N4)ncc2C(F)(F)F)c1` as the compound, how does the “growth inhibition” value read?
Answer: 0.467

Question: For `CC(NC(=O)c1ccccc1/N=C/c1c(O)ccc2ccccc12)c1ccccc1` (stereo not drawn) [Sirtinol], which “growth inhibition” value is on record?
Answer: 0.345

Question: How did the “growth inhibition” value turn out when `CN(Cc1cnc2nc(N)nc(N)c2n1)c1ccc(C(=O)N[C@@H](CCC(=O)O)C(=O)O)cc1` [Abitrexate (Methotrexate)] was run?
Answer: 0.364

Question: How did the “growth inhibition” value turn out when `OCCn1cc(-c2cnc3nnn(Cc4ccc5ncccc5c4)c3n2)cn1` was run?
Answer: 0.521

Question: For `COc1cc(Nc2ncc(F)c(Nc3ccc4c(n3)NC(=O)C(C)(C)O4)n2)cc(OC)c1OC` [R406(free base)], which “growth inhibition” value is on record?
Answer: 0.577

Question: For `COc1cccc2c1C(=O)c1c(O)c3c(c(O)c1C2=O)C[C@@](O)(C(=O)CO)C[C@@H]3O[C@H]1C[C@H](N)[C@H](O)[C@H](C)O1` [Doxorubicin (Adriamycin)], which “growth inhibition” value is on record?
Answer: 0.831

Question: `CN(NC(=O)CC(=O)NN(C)C(=S)c1ccccc1)C(=S)c1ccccc1` [Elesclomol] was tested. Which “growth inhibition” value did it give?
Answer: 0.972

Question: Which “growth inhibition” value does the source give for `CN(C)CCOc1ccc(/C(=C(/CCCl)c2ccccc2)c2ccccc2)cc1` [Toremifene Citrate (Fareston, Acapodene)] here?
Answer: 0.724

Question: With `CN1CCN(CCOc2cc(OC3CCOCC3)c3c(Nc4c(Cl)ccc5c4OCO5)ncnc3c2)CC1` [Saracatinib (AZD0530)] as the compound, how does the “growth inhibition” value read?
Answer: 0.366

Question: `CC(C)C[C@H](NC(=O)[C@H](Cc1ccccc1)NC(=O)c1cnccn1)B(O)O` [Bortezomib (Velcade)] was tested. Which “growth inhibition” value did it give?
Answer: 0.955

Question: How did the “growth inhibition” value turn out when `Cn1cncc1[C@@](N)(c1ccc(Cl)cc1)c1ccc2c(c1)c(-c1cccc(Cl)c1)cc(=O)n2C` [Tipifarnib (Zarnestra)] was run?
Answer: 0.37

Question: With `COC(=O)c1ccc2c(C(=Nc3ccc(N(C)C(=O)CN4CCN(C)CC4)cc3)c3ccccc3)c(O)[nH]c2c1` [BIBF1120 (Vargatef)] as the compound, how does the “growth inhibition” value read?
Answer: 0.292

Question: How did the “growth inhibition” value turn out when `CC[C@@H]1/C=C(\C)C[C@H](C)C[C@H](OC)[C@H]2O[C@@](O)(C(=O)C(=O)N3CCCC[C@H]3C(=O)O[C@H](/C(C)=C/[C@@H]3CC[C@H](Cl)[C@H](OC)C3)[C@H](C)[C@@H](O)CC1=O)[C@H](C)C[C@@H]2OC` [Pimecrolimus] was run?
Answer: 0.545

Question: Which “growth inhibition” value does the source give for `CN(C)CCOc1ccc(-c2nc(-c3ccncc3)c(-c3ccc4c(c3)CC/C4=N\O)[nH]2)cc1` here?
Answer: 0.358

Question: Which “growth inhibition” value does the source give for `COc1ccc(CCN2CCN(CCCc3ccccc3)CC2)cc1OC` here?
Answer: 0.23

Question: `CNC(=O)c1cc(Oc2ccc(NC(=O)Nc3cc(C(C)(C)C)nn3-c3ccc4ncccc4c3)c(F)c2)ccn1` [DCC-2036 (Rebastinib)] was tested. Which “growth inhibition” value did it give?
Answer: 0.44

Question: With `CCC(C)(C)C(=O)O[C@H]1C[C@@H](C)C=C2C=C[C@H](C)[C@H](CC[C@@H]3C[C@@H](O)CC(=O)O3)[C@H]21` [Simvastatin (Zocor)] as the compound, how does the “growth inhibition” value read?
Answer: 0.493

Question: For `CCc1ccc(CCOc2ccc(CC3SC(=O)NC3=O)cc2)nc1` (stereo not drawn) [Pioglitazone (Actos)], which “growth inhibition” value is on record?
Answer: 0.53

Question: For `O=C(O)C(Cc1c[nH]c2ccccc12)N1C(=O)c2ccccc2C1=O` (stereo not drawn), which “growth inhibition” value is on record?
Answer: 0.311
